The values that follow come from PubChem BioAssay.

Values without a mark were called inactive. No rule for the calls is given here.

Sequence of Pantothenate synthetase (Mycobacterium tuberculosis (strain ATCC 25618 / H37Rv)) (P9WIL5 whole entry, looked up): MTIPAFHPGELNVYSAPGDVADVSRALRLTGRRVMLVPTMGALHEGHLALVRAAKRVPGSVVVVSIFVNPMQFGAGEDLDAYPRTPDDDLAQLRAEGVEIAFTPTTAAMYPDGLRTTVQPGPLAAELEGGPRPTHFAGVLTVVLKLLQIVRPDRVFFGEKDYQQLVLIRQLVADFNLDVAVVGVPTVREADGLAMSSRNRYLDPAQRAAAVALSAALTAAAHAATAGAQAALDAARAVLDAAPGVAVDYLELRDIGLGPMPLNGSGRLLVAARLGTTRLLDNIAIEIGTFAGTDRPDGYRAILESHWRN

The assay addresses Pantothenate synthetase (Mycobacterium tuberculosis (strain ATCC 25618 / H37Rv)) (UniProt P9WIL5). The assay can be described thus: Recombinant Mtb pantothenate synthetase (PanC) inhibitors, coupled enzyme, confirmatory (AID 375).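 Also: 0% = full reaction with vehicle and 100% = no enzyme background.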 Particulars: coupled enzyme assay; at 10 µM, active compounds read high.
A word on the inhibition: it is how much of the control response was suppressed. As for `CCN(CC)C(=O)CSc1nc2ccccc2c(=O)n1CCC(=O)NCc1ccc(F)cc1`, the inhibition is 0%.
In the case of `CCOC(=O)N1CCC(N2C(=O)c3ccccc3C2Nc2cc(Cl)c(OC)cc2OC)CC1` (stereo not given), the inhibition was 0%.
The value for `O=C(N1CCN(Cc2ccccc2)CC1)C12CC3CC(CC(C3)C1)C2` was 0%.
To `O=C(OCc1cc2ccccc2[nH]c1=O)c1ccco1` belongs 0%; to `CCSc1nc2c(c(=O)[nH]1)C(c1cccnc1)C(C(=O)OC(C)C)=C(C)N2` (stereo not given), 0%; to `c1ccc2[nH]c(-c3cscn3)nc2c1`, 0%.
The value for `CCCc1ccc(C(C)NC(=O)c2cnccn2)cc1` (stereo not given) was 0%; that for `COc1cccc(N2C(=O)C(O)=C(C(C)=O)C2c2ccc(OC)c(OC)c2)c1` (stereo not given) was 0%.
Regarding `CSc1c(CC(=O)NCCO)n(C)c2ccccc12`, the inhibition is 0%.
To `Cc1nnc(SCC(=O)N2CCC(C(N)=O)CC2)s1` belongs 0%.
For the compound `COc1ccc(N2CCN(CCCNC(=O)C3(S(=O)(=O)c4ccc(Cl)cc4)CC3)CC2)cc1`, the inhibition was 0%.
Turning to `CC(C)(C)OC(=O)NC(CCNC=C1C(=O)OC(C)(C)OC1=O)C(=O)O` (stereo not given), the inhibition is 4%.
The value for `O=C(Cc1c(F)cccc1Cl)Nc1ccncc1` was 6%; that for `CCCCCn1c(CN(C)Cc2ccccc2)nc2c1c(=O)n(C)c(=O)n2C` was 1%.
The value for `Nc1nc2c(ncn2COCCO)c(=O)[nH]1` was 0%; that for `CCN(CC)Cc1csc(C(N)=O)c1` was 5%; that for `O=C(CN(Cc1ccc2c(c1)OCO2)C(=O)CNS(=O)(=O)c1ccccc1)NCc1ccco1` was 0%.
The value for `COC(=O)C(C)NC(=O)C12CC3CC(CC(C3)C1)C2` (stereo not given) was 0%.
`S=C(c1ccc(N2CCOCC2)cc1)N1CCCCC1`: the inhibition was 2%.
To `CC(C)C(C(=O)Nc1ccc2c(c1)OCO2)N1C(=O)c2ccccc2C1=O` (stereo not given) belongs 0%; to `CCCCn1c(SCC(=O)OCC)nc2c1c(=O)[nH]c(=O)n2C`, 2%; to `CC(C)Oc1ccc(N2CC(C(=O)Nc3ccccc3F)CC2=O)cc1` (stereo not given), 0%.
Consider `COc1cccc(NC(=O)C2CCCN(S(=O)(=O)c3cccc4cccnc34)C2)c1` (stereo not given), for which the inhibition was 0%.
The value for `CC(C)(C)n1ncc2c(=O)n(CC(=O)NCCc3ccccc3)cnc21` was 4%; that for `O=C(CSc1ncnc2ccccc12)NCCCO` was 0%.
The value for `C/C(Cl)=C/Cn1c(SCc2ccc(Cl)cc2)nc2c1c(=O)[nH]c(=O)n2C` was 0%.
To `CCOC(=O)CSc1nc2ccccc2c(=O)n1CCN1CCOCC1` belongs 0%; to `COc1ccc(/C(O)=C2/C(=O)C(=O)N(CC3CCCO3)C2c2cccc(OC)c2)cc1` (stereo not given), 0%; to `N#CC1=C(N)N2C(=C(C#N)C13CCCCC3)SC1CCCCC12O` (stereo not given), 0%.
Regarding `CCCCCCn1c(CN2CCCC(C)C2)nc2c1c(=O)n(C)c(=O)n2C` (stereo not given), the inhibition is 6%.
The value for `CCc1nnc(NC(=O)c2ccc(S(=O)(=O)NCC(C)C)cc2)s1` was 0%; that for `CC(C)(C)NCC(O)COc1cccc2c1C[C@H](O)[C@H](O)C2` (stereo not given in full) was 0%; that for `Cc1ccc2c(c1)nnn2C1CCN(C(=O)NC23CC4CC(CC(C4)C2)C3)CC1` was 0%.
Take `Cc1cc(C)n2c(SCC(=O)Nc3cc(C)on3)nnc2n1`: the inhibition is 17%.
To `CCC(CC)C1C(C#N)=C(N)Oc2n[nH]c(C)c21` (stereo not given) belongs 0%; to `CCn1cc(C(=O)O)c(=O)c2cnc(N3CCNCC3)nc21`, 1%; to `CCc1ccccc1NC(=O)CCc1nc(-c2ccc(C)cc2)no1`, 0%.
The value for `Cc1nnc(SCC(=O)N(C(C)C)C(C)C)nc1C` was 7%; that for `COc1ccccc1N1CCN(C(=O)c2ccc(CS(=O)(=O)c3ccccc3OC)o2)CC1` was 8%.
To `COc1ccc(CC(=O)Nc2ccc(OC)c(NC(=O)c3ccco3)c2)cc1` belongs 7%.
